The record followed here is PubChem BioAssay (NCI).

This is part of a sample that, as a whole, favours compounds with a hit. Of some 79,000 tested, about 15% had one in any assay. Values without a mark were called inactive. The source made the active and inactive calls. Rule as the data show it: active = growth inhibition above about 70%; inactive = the rest.

Experiment [1] can be described thus: NCI Yeast Anticancer Drug Screen. Data for the rad50 strain (AID 155).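 Also: 0% = growth of vehicle-only cultures of the same strain.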 Particulars: S. cerevisiae rad50 strain growth inhibition, hits give high values. Put shortly: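 Genetically altered yeast (DNA repair pathway); compound treatment; growth inhibition vs vehicle ctrl.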
A short description of experiment [2]: NCI Yeast Anticancer Drug Screen. Data for the mec2-1 strain (AID 157). The conditions noted are these: S. cerevisiae mec2-1 strain, hits give high values. The procedure, abridged:
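mec2-1 yeast strain, carrying an alteration in DNA damage repair or cell cycle control, was exposed to compounds; growth inhibition was measured relative to vehicle-treated controls.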

Experiment [3] can be described thus: NCI Yeast Anticancer Drug Screen. Data for the sgs1 mgt1 strain (AID 161).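 Also: 0% = growth of cultures given vehicle only.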 The conditions noted are these: S. cerevisiae sgs1 mgt1 strain, hits give high values. Put shortly: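 This yeast growth screen uses a strain with defined DNA-repair lesions; compound-treated growth is compared with vehicle-treated growth.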
Experiment [4] in a line: NCI Yeast Anticancer Drug Screen. Data for the cln2 rad14 strain (AID 165).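 Also: 0% = growth equal to vehicle treated cultures.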 Particulars: S. cerevisiae cln2 rad14 strain, hits give high values. The procedure, abridged: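 Yeast carrying cln2 and rad14 alterations (cell cycle control and DNA damage repair) were exposed to compounds. Growth inhibition was measured against vehicle-treated controls.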
The nature of experiment [5]: NCI Yeast Anticancer Drug Screen. Data for the bub3 strain (AID 167). Particulars: S. cerevisiae bub3 mutant strain, hits give high values. The procedure, abridged:
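Yeast carrying a defined mutation is treated with each compound, and growth is compared with that of vehicle-exposed cells to give inhibition.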

Experiment [6] is described as follows: NCI Yeast Anticancer Drug Screen. Data for the mlh1 rad18 strain (AID 175). Particulars: S. cerevisiae mlh1 rad18 strain growth inhibition, hits give high values. The procedure, abridged: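 Growth inhibition of the yeast strain was measured after compound exposure and expressed relative to vehicle-treated controls. The strain carries defined defects in DNA damage repair.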

[7] abbreviates: at 5.0 µM (retest, dose inferred, filed as 0.5).
[8] abbreviates: at 50.0 µM (retest, dose inferred, filed as 5.0).

For `COc1ccccc1NC(=O)C1=C(C)NC(C)=C(C(=O)Nc2ccccc2OC)C1c1ccc(OC)c(OC)c1`, the growth inhibition is 9% in experiment [1] (setting [7]); 50% in experiment [1] (setting [8]); 55.9% in experiment [1] (at 50.0 µM); -3% in experiment [2] (setting [7]); 43% in experiment [2] (setting [8]); 26.6% in experiment [2] (at 50.0 µM). The growth inhibition in experiment [3] (setting [7]) is 9%; in experiment [3] (setting [8]), 48%; in experiment [3] (at 50.0 µM), 49.9%; in experiment [4] (setting [7]) it was -4%; in experiment [4] (setting [8]), 31%; in experiment [4] (at 50.0 µM), -38.9%. The growth inhibition in experiment [5] (setting [7]) was -1%; in experiment [5] (setting [8]) it was 51%; in experiment [5] (at 50.0 µM), -3.55%; in experiment [6] (setting [7]), 2%; in experiment [6] (setting [8]), 38%; in experiment [6] (at 50.0 µM), 23.9%.
Take `CCOC(=O)N1CCN(C=S)CC1`: the growth inhibition in experiment [1] (setting [7]) was -8%; in experiment [1] (setting [8]) it was 6%; in experiment [1] (at 50.0 µM), 31.1%; in experiment [2] (setting [7]), 0%; in experiment [2] (setting [8]), -7%; in experiment [2] (at 50.0 µM) it was -23.3%. In addition, the growth inhibition is -5% in experiment [3] (setting [7]); -17% in experiment [3] (setting [8]); 57.7% in experiment [3] (at 50.0 µM); 17% in experiment [4] (setting [7]); 31% in experiment [4] (setting [8]); 15.8% in experiment [4] (at 50.0 µM). Further, the growth inhibition in experiment [5] (setting [7]) is 8%; in experiment [5] (setting [8]) it was 31%; in experiment [5] (at 50.0 µM) it was 24%; in experiment [6] (setting [7]) it was -5%; in experiment [6] (setting [8]), -1%; in experiment [6] (at 50.0 µM), 38.2%.
Take `CCOC(=O)c1c(C)[nH]c(C(=O)C(N)C(=O)OCC)c1C` (centres undefined): the growth inhibition in experiment [1] (setting [7]) is 8%; in experiment [1] (setting [8]), -3%; in experiment [1] (at 50.0 µM), 98% (active); in experiment [2] (setting [7]), 6%; in experiment [2] (setting [8]), -6%; in experiment [2] (at 50.0 µM), 99.5% (active). The growth inhibition in experiment [3] (setting [7]) was 7%; in experiment [3] (setting [8]) it was -1%; in experiment [3] (at 50.0 µM), 98.8% (active); in experiment [4] (setting [7]), 3%; in experiment [4] (setting [8]) it was -1%; in experiment [4] (at 50.0 µM), 99.5% (active). For the same compound, the growth inhibition in experiment [5] (setting [7]) was -3%; in experiment [5] (setting [8]), -5%; in experiment [5] (at 50.0 µM), 99.4% (active); in experiment [6] (setting [7]), 4%; in experiment [6] (setting [8]), -6%; in experiment [6] (at 50.0 µM), 99% (active).
Consider `CC(NC(=O)C(Cc1ccccc1)NC(=O)c1ccc[n+](Cc2ccccc2)c1)C(N)=O` (centres undefined), for which the growth inhibition is 0% in experiment [1] (setting [7]); -5% in experiment [1] (setting [8]); 0.65% in experiment [1] (at 50.0 µM); 0% in experiment [2] (setting [7]); -2% in experiment [2] (setting [8]); -3.05% in experiment [2] (at 50.0 µM). For the same compound, the growth inhibition in experiment [3] (setting [7]) is -1%; in experiment [3] (setting [8]), 3%; in experiment [3] (at 50.0 µM), -9.9%; in experiment [4] (setting [7]), 0%; in experiment [4] (setting [8]) it was -1%; in experiment [4] (at 50.0 µM) it was -4.7%. In addition, the growth inhibition in experiment [5] (setting [7]) is 1%; in experiment [5] (setting [8]) it was -11%; in experiment [5] (at 50.0 µM) it was -1.9%; in experiment [6] (setting [7]) it was -1%; in experiment [6] (setting [8]), -2%; in experiment [6] (at 50.0 µM), 28.1%.
Turning to `O=C1/C(=C(/Br)I)c2ccccc2-c2ccccc21`, the growth inhibition in experiment [1] (setting [7]) was 98% (active); in experiment [1] (setting [8]) it was 87% (active); in experiment [1] (at 50.0 µM), 7.85%; in experiment [2] (setting [7]), 99% (active); in experiment [2] (setting [8]) it was 91% (active); in experiment [2] (at 50.0 µM), 58.9%. The growth inhibition was 96% (active) in experiment [3] (setting [7]); 94% (active) in experiment [3] (setting [8]); 64.3% in experiment [3] (at 50.0 µM); 53% in experiment [4] (setting [7]); 90% (active) in experiment [4] (setting [8]); 44% in experiment [4] (at 50.0 µM). Also, the growth inhibition is 99% (active) in experiment [5] (setting [7]); 89% (active) in experiment [5] (setting [8]); 75.7% (active) in experiment [5] (at 50.0 µM); 99% (active) in experiment [6] (setting [7]); 88% (active) in experiment [6] (setting [8]); 59% in experiment [6] (at 50.0 µM).
`Fc1ccc(NC(=S)SCc2ccccc2)cc1`: the growth inhibition is 4% in experiment [1] (setting [7]); 16% in experiment [1] (setting [8]); 68.3% in experiment [1] (at 50.0 µM); -2% in experiment [2] (setting [7]); 18% in experiment [2] (setting [8]); 53.6% in experiment [2] (at 50.0 µM). Further, the growth inhibition in experiment [3] (setting [7]) is 2%; in experiment [3] (setting [8]) it was 19%; in experiment [3] (at 50.0 µM), 76.8% (active); in experiment [4] (setting [7]), -7%; in experiment [4] (setting [8]), 1%; in experiment [4] (at 50.0 µM), 28.9%. In addition, the growth inhibition was -4% in experiment [5] (setting [7]); 34% in experiment [5] (setting [8]); 45.5% in experiment [5] (at 50.0 µM); 0% in experiment [6] (setting [7]); 15% in experiment [6] (setting [8]); 78.2% (active) in experiment [6] (at 50.0 µM).
On to `CCN(CC)CCNC(=O)c1ccc2c(c1O)C(=O)c1ccccc1C2=O`, for which the growth inhibition is 6% in experiment [1] (setting [7]); 54% in experiment [1] (setting [8]); 57.3% in experiment [1] (at 50.0 µM); 27% in experiment [2] (setting [7]); 24% in experiment [2] (setting [8]); 36% in experiment [2] (at 50.0 µM). Further, the growth inhibition in experiment [3] (setting [7]) was 1%; in experiment [3] (setting [8]), 40%; in experiment [3] (at 50.0 µM) it was 60.5%; in experiment [4] (setting [7]), -10%; in experiment [4] (setting [8]) it was 23%; in experiment [4] (at 50.0 µM), 3.55%. Besides, the growth inhibition in experiment [5] (setting [7]) is -3%; in experiment [5] (setting [8]), 43%; in experiment [5] (at 50.0 µM), 33%; in experiment [6] (setting [7]), 9%; in experiment [6] (setting [8]), 44%; in experiment [6] (at 50.0 µM), 70% (active).
Consider `CCCN(CCC)C(=O)C(C)C`, for which the growth inhibition is 1% in experiment [1] (setting [7]); -1% in experiment [1] (setting [8]); 9.95% in experiment [1] (at 50.0 µM); 2% in experiment [2] (setting [7]); -4% in experiment [2] (setting [8]); -5.6% in experiment [2] (at 50.0 µM). Moreover, the growth inhibition was -1% in experiment [3] (setting [7]); -7% in experiment [3] (setting [8]); -5.3% in experiment [3] (at 50.0 µM); 0% in experiment [4] (setting [7]); -4% in experiment [4] (setting [8]); 32.5% in experiment [4] (at 50.0 µM). Moreover, the growth inhibition is -2% in experiment [5] (setting [7]); -2% in experiment [5] (setting [8]); -13.1% in experiment [5] (at 50.0 µM); 3% in experiment [6] (setting [7]); -3% in experiment [6] (setting [8]); 16.1% in experiment [6] (at 50.0 µM).
